Reference: PubChem BioAssay AID1159580 (chemical genetic matrix, 2015)
“And” between values parts separate entries of the source, which are not always exact repeats. Equal values may be shown once. Screen size: about 5,500 compounds; about 2,000 (36%) were called active. Inconclusive results (about 18%) are left out. Rule as the data show it: active = normalized growth mostly below about 0.91 (no sharp cut-off); inconclusive = no clear call, values can overlap the other calls; inactive = mostly above about 0.92. Some of the results follow.

Test: chemical genetic growth profiling, strain panel (AID 1159580);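 also: tested at 20 µM; growth read once vehicle control cultures reached saturation at 30 °C; 1 = growth at the plate median or of vehicle wells; lower values mean less growth of the strain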
Settings: S. cerevisiae deletion strains, growth OD

Measured: normalized growth

CN(C)CCC=C1c2ccccc2C=Cc2ccccc21
inactive: locus YAL013W, strain DEP1, stronger effect = lower value 0.995 | locus YAL030W, strain snc1, stronger effect = lower value 0.982 | locus YAL040C, strain CLN3, stronger effect = lower value 1.07 | locus YBL061C, strain skt5, stronger effect = lower value 0.995 | locus YBR009C, strain hhf1, stronger effect = lower value 0.99 | locus YBR021W, strain FUR4, stronger effect = lower value 0.958 | locus YBR023C, strain chs3, stronger effect = lower value 0.978 | locus YBR171W, strain sec66, stronger effect = lower value 1 | locus YBR229C, strain ROT2, stronger effect = lower value 0.995 | locus YBR231C, strain swc5, stronger effect = lower value 0.997 | locus YBR279W, strain paf1, stronger effect = lower value 0.979 | locus YCL011C, strain gbp2, stronger effect = lower value 0.984 | locus YCL016C, strain dcc1, stronger effect = lower value 0.954 | locus YCL029C, strain bik1, stronger effect = lower value 1 | locus YCL061C, strain MRC1 (second series), stronger effect = lower value 0.999 | locus YCL061C, strain MRC1, stronger effect = lower value 0.992 | locus YCL069W, strain vba3, stronger effect = lower value 0.993 | locus YCR088W, strain abp1, stronger effect = lower value 0.998 | locus YDL005C, strain med2, stronger effect = lower value 0.991 | locus YDL035C, strain GPR1, stronger effect = lower value 0.954 | locus YDL040C, strain nat1, stronger effect = lower value 0.967 | locus YDL074C, strain BRE1, stronger effect = lower value 0.956 | locus YDL101C, strain DUN1, stronger effect = lower value 1.02 | locus YDL134C, strain PPH21, stronger effect = lower value 0.996 | locus YDL185W, strain tfp1, stronger effect = lower value 0.949 | locus YDL192W, strain arf1, stronger effect = lower value 0.988 | locus YDR001C, strain nth1, stronger effect = lower value 0.983 | locus YDR069C, strain doa4, stronger effect = lower value 0.918 | locus YDR101C, strain arx1, stronger effect = lower value 1.05 | locus YDR150W, strain NUM1, stronger effect = lower value 0.987 | locus YDR159W, strain sac3, stronger effect = lower value 1 | locus YDR162C, strain NBP2, stronger effect = lower value 0.95 | locus YDR195W, strain ref2 1.05 | locus YDR297W, strain sur2, stronger effect = lower value 0.971 | locus YDR318W, strain mcm21, stronger effect = lower value 0.982 | locus YDR334W, strain swr1, stronger effect = lower value 0.958 | locus YDR335W, strain msn5, stronger effect = lower value 0.969 | locus YDR388W, stronger effect = lower value 0.959 | locus YDR392W, strain spt3, stronger effect = lower value 0.988 | locus YDR502C, strain sam2, stronger effect = lower value 0.996 | locus YEL003W, strain gim4, stronger effect = lower value 0.987 | locus YEL037C, strain rad23, stronger effect = lower value 1 | locus YEL061C, strain CIN8 (second series), stronger effect = lower value 0.982 | locus YEL061C, strain CIN8, stronger effect = lower value 0.99 | locus YER002W, strain NOP16, stronger effect = lower value 1.04 | locus YER015W, strain faa2, stronger effect = lower value 0.969 | locus YER016W, strain bim1, stronger effect = lower value 0.998 | locus YER110C, stronger effect = lower value 0.984 | locus YER111C, strain swi4, stronger effect = lower value 0.993 | locus YER155C, strain BEM2 (second series), stronger effect = lower value 0.967 | locus YER155C, strain BEM2, stronger effect = lower value 1.02 | locus YER167W, strain BCK2, stronger effect = lower value 0.999 | locus YFR010W, strain ubp6, stronger effect = lower value 0.95 | locus YGL078C, strain dbp3, stronger effect = lower value 0.985 | locus YGL086W, strain mad1, stronger effect = lower value 1.01 | locus YGL167C, strain pmr1, stronger effect = lower value 0.976 | locus YGL173C, strain kem1, stronger effect = lower value 1 | locus YGL227W, strain vid30, stronger effect = lower value 0.97 | locus YGL240W, strain doc1, stronger effect = lower value 1.02 | locus YGL248W, strain PDE1, stronger effect = lower value 0.998 | locus YGL253W, strain hxk2, stronger effect = lower value 0.988 | locus YGR135W, strain pre9, stronger effect = lower value 0.919 | locus YGR252W, strain gcn5, stronger effect = lower value 0.904 | locus YHR013C, strain ard1, stronger effect = lower value 0.945 | locus YHR027C, strain rpn1, stronger effect = lower value 0.953 | locus YHR030C, strain SLT2, stronger effect = lower value 0.983 and 1.01 | locus YHR079C, strain IRE1 (second series), stronger effect = lower value 0.984 | locus YHR079C, strain IRE1, stronger effect = lower value 1.02 | locus YHR094C, strain hxt1, stronger effect = lower value 0.99 | locus YHR129C, strain ARP1, stronger effect = lower value 0.993 | locus YHR142W, strain chs7, stronger effect = lower value 0.959 | locus YHR200W, strain rpn10, stronger effect = lower value 0.998 | locus YIL066C, strain RNR3, stronger effect = lower value 0.974 | locus YIL073C, strain SPO22, stronger effect = lower value 0.94 | locus YIL125W, strain kgd1, stronger effect = lower value 1.02 | locus YIR030C, strain dcg1, stronger effect = lower value 0.988 | locus YJL092W, strain hpr5, stronger effect = lower value 0.98 | locus YJL095W, strain BCK1 (second series), stronger effect = lower value 0.98 | locus YJL095W, strain BCK1, stronger effect = lower value 0.903 and 1.02 | locus YJL115W, strain asf1, stronger effect = lower value 0.951 | locus YJL129C, strain trk1, stronger effect = lower value 1.01 | locus YJL134W, strain LCB3, stronger effect = lower value 0.988 | locus YJL154C, strain vps35, stronger effect = lower value 0.979 | locus YJL164C, strain tpk1, stronger effect = lower value 0.998 | locus YJL166W, strain qcr8, stronger effect = lower value 0.996 | locus YJL187C, strain SWE1 (second series), stronger effect = lower value 1.01 | locus YJR043C, strain POL32, stronger effect = lower value 1.04 | locus YJR066W, strain TOR1, stronger effect = lower value 0.956 | locus YJR075W, strain HOC1, stronger effect = lower value 0.982
active: locus YAL021C, strain ccr4, stronger effect = lower value 0.893 | locus YAL026C, strain drs2, stronger effect = lower value 0.901 | locus YDR137W, strain rgp1, stronger effect = lower value 1.18 [resistant]
